Experiments:
[1] = tested on: Vero E6 infected with SARS-CoV-2; assay: morphology score (similarity to uninfected cells); higher = more like uninfected cells; conditions: 24 h
[2] = tested on: Vero E6 infected with SARS-CoV-2; assay: SARS-CoV-2 infection rate relative to infected DMSO; higher = more infection, active = 60 or less; conditions: 24 h

CC(C)c1nnc(-c2ccc(-c3ccccc3)nc2)n1-c1cccc2nonc12 (10 µM)
morphology score [1]: -0.103
SARS-CoV-2 infection rate [2]: 103% (inactive)

O=C(O)c1ccc(O)c2ncccc12 (10 µM)
morphology score [1]: 0.022
SARS-CoV-2 infection rate [2]: 102% (inactive)

c1cc(CN2CCCNCCNCCCNCC2)ccc1CN1CCCNCCNCCCNCC1 [plerixafor] (10 µM)
morphology score [1]: 0.0853
SARS-CoV-2 infection rate [2]: 95.5% (inactive)

O=C(Oc1ccc([N+](=O)[O-])cc1)N1CCN(Cc2cccc(Oc3ccccc3)c2)CC1 (10 µM)
morphology score [1]: 0.162
SARS-CoV-2 infection rate [2]: 95.5% (inactive)

CCCN1CC(NS(=O)(=O)N(CC)CC)CC2Cc3c(O)cccc3CC21 (configuration not stated) [quinagolide] (10 µM)
morphology score [1]: -0.243
SARS-CoV-2 infection rate [2]: 112% (inactive)

Oc1ccc(Nc2nc(-c3ccc(Cl)cc3)cs2)cc1 (10 µM)
morphology score [1]: 0.129
SARS-CoV-2 infection rate [2]: 106% (inactive)

NC(N)=Nc1nc(CSCC/C(N)=N/S(N)(=O)=O)cs1 [famotidine] (10 µM)
morphology score [1]: -0.0119
SARS-CoV-2 infection rate [2]: 106% (inactive)

CC1=NN(c2ccc(C)c(C)c2)C(=O)/C1=N\Nc1cccc(-c2cccc(C(=O)O)c2)c1O [eltrombopag] (10 µM)
morphology score [1]: 0.143
SARS-CoV-2 infection rate [2]: 99% (inactive)

CCNC(=O)Nc1ccc(-c2nc3c(c(N4CCOC[C@@H]4C)n2)CCN(C2COC2)C3)cc1 (0.833333 µM)
morphology score [1]: 0.13
SARS-CoV-2 infection rate [2]: 103% (inactive)

COc1ccc(Nc2ccn(-c3ccccc3)n2)cc1 (10 µM)
morphology score [1]: 0.166
SARS-CoV-2 infection rate [2]: 87.5% (inactive)

Nc1ccc(S(=O)(=O)Nc2ccccn2)cc1 [sulfapyridine] (10 µM)
morphology score [1]: 0.0798
SARS-CoV-2 infection rate [2]: 102% (inactive)

CCOc1ccn(-c2ccc(F)cc2)c(=O)c1C(=O)Nc1ccc(Oc2ccnc(N)c2Cl)c(F)c1 (10 µM)
morphology score [1]: 0.364
SARS-CoV-2 infection rate [2]: 107% (inactive)

OCc1ccc(CO)o1 [2,5-furandimethanol] (10 µM)
morphology score [1]: 0.0908
SARS-CoV-2 infection rate [2]: 112% (inactive)

c1ccc(Cn2c(N3CCNCC3)nc3ccccc32)cc1 [lerisetron] (10 µM)
morphology score [1]: 0.0474
SARS-CoV-2 infection rate [2]: 100% (inactive)

c1ccc2c(c1)CCC[C@H]2Nc1nc2ccccc2[nH]1 (10 µM)
morphology score [1]: 0.268
SARS-CoV-2 infection rate [2]: 89% (inactive)

C=CCN1CC[C@]23CCCC[C@H]2[C@H]1Cc1ccc(O)cc13 [levallorphan] (10 µM)
morphology score [1]: -0.0532
SARS-CoV-2 infection rate [2]: 114% (inactive)

CC(C)C[C@H](CN)CC(=O)O (10 µM)
morphology score [1]: -0.0821
SARS-CoV-2 infection rate [2]: 106% (inactive)

O=C(O)c1cn(-c2ccc(F)cc2)c2cc(N3CCNCC3)c(F)cc2c1=O [sarafloxacin] (10 µM)
morphology score [1]: 0.213
SARS-CoV-2 infection rate [2]: 93% (inactive)

COc1cc(NC(=O)c2ccc(-c3ccc(Cl)cc3)o2)cc(OC)c1 (10 µM)
morphology score [1]: 0.0298
SARS-CoV-2 infection rate [2]: 112% (inactive)

CCCNCCc1ccc(NS(=O)(=O)c2ccc(OC(F)(F)F)cc2)cc1 (10 µM)
morphology score [1]: -0.19
SARS-CoV-2 infection rate [2]: 110% (inactive)

C=CC(=O)O [acrylate] (10 µM)
morphology score [1]: -0.0871
SARS-CoV-2 infection rate [2]: 109% (inactive)

NS(=O)(=O)c1cc(Cl)c(Cl)c(S(N)(=O)=O)c1 [diclofenamide] (10 µM)
morphology score [1]: 0.298
SARS-CoV-2 infection rate [2]: 84.5% (inactive)

CCOc1cc(OCC)c(C(=O)CCC(=O)O)cc1OCC [trepibutone] (10 µM)
morphology score [1]: -0.0558
SARS-CoV-2 infection rate [2]: 106% (inactive)

CCCCCCOc1nsnc1C1=CCCN(C)C1 [xanomeline] (10 µM)
morphology score [1]: 0.44
SARS-CoV-2 infection rate [2]: 71.5% (inactive)

CNC(=O)c1cccc(NC(=O)N2CCC(Oc3ccccc3Cl)CC2)c1 (10 µM)
morphology score [1]: -0.102
SARS-CoV-2 infection rate [2]: 114% (inactive)

CCCCCCCCCCOc1cc2c(O)c(C(=O)OCC)cnc2cc1OCC [decoquinate] (10 µM)
morphology score [1]: 0.147
SARS-CoV-2 infection rate [2]: 101% (inactive)

Cc1oc(-c2ccccc2)nc1CCC(=O)c1ccc(CC2SC(=O)NC2=O)cc1 (configuration not stated) [darglitazone] (10 µM)
morphology score [1]: 0.276
SARS-CoV-2 infection rate [2]: 98.5% (inactive)

NCC(=O)N[C@@H](CCC(N)=O)C(=O)O (10 µM)
morphology score [1]: 0.0903
SARS-CoV-2 infection rate [2]: 108% (inactive)

N=C(N)NCCCC[C@@H]1NC(=O)CCSSC[C@@H](C(N)=O)NC(=O)[C@@H]2CCCN2C(=O)[C@H](Cc2c[nH]c3ccccc23)NC(=O)[C@H](CC(=O)O)NC(=O)CNC1=O [eptifibatide] (10 µM)
morphology score [1]: -0.125
SARS-CoV-2 infection rate [2]: 118% (inactive)

c1ccc([C@H]2CNCc3ccccc32)cc1 [4-phenyl-1,2,3,4-tetrahydroisoquinoline] (10 µM)
morphology score [1]: -0.263
SARS-CoV-2 infection rate [2]: 114% (inactive)

CCn1cc(C(=O)O)c(=O)c2cnc(N3CCNCC3)nc21 [pipemidic-acid] (10 µM)
morphology score [1]: 0.136
SARS-CoV-2 infection rate [2]: 102% (inactive)
